Assay results reported in PubChem BioAssay AID651650 (Sanford-Burnham Center for Chemical Genomics, 2012).

Molecular target: Neuropilin-1 (Homo sapiens) (UniProt O14786)
Test: NRP-1 b1b2 CendR peptide binding inhibitors, dose response, biochemical, FP and AlphaScreen panel (AID 651650)
Conditions: NRP-1 b1b2 / RPARPAR peptide binding, FP or AlphaScreen; run 1, at 100 µM (top of the series)

Sequence of Neuropilin-1 (Homo sapiens) (O14786 whole entry, looked up): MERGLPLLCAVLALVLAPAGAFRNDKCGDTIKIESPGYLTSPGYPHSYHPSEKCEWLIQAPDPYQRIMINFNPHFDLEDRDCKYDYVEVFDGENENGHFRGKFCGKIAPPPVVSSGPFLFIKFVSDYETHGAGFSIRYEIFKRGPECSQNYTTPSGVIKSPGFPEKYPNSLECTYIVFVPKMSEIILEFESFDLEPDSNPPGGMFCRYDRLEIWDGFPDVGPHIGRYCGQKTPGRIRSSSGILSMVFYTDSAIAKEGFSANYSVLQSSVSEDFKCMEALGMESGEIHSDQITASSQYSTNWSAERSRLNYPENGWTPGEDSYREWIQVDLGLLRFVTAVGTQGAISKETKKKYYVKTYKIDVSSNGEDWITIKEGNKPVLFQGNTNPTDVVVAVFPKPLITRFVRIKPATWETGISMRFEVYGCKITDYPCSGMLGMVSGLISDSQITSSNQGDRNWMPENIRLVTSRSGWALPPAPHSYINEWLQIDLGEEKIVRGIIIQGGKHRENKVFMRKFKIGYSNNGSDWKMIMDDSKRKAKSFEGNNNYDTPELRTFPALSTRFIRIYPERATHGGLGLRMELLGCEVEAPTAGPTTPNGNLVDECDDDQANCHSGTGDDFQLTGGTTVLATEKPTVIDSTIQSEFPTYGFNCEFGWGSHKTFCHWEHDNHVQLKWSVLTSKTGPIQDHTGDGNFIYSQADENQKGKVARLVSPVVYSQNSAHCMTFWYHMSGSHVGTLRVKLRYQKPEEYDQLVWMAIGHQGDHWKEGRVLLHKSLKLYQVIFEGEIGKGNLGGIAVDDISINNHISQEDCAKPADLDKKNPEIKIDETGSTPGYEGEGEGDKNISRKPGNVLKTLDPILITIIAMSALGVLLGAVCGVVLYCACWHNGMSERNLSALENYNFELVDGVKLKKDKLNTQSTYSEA

| Structure (SMILES) | inhibition [%] |
| --- | --- |
| CC(C)C(N)c1csc(NC(=O)Nc2cccc(C(F)(F)F)c2)n1 (stereo not drawn) | 28.7 |
| Fc1cnc(N2CCOCC2)nc1N1CCOCC1 | 49 |
| COc1ccc(Cn2c(C3CC3)nc3ccc(NC(=O)c4cccnc4)cc3c2=O)cc1 | 88.1 |
| O=C(NNC(=O)c1ccccc1Cl)c1cccnc1 | 94 |
| Cn1cnc2cc(NC(=O)c3ccco3)ccc21 | 77.5 |
| NS(=O)(=O)c1cccnc1Nc1cccc(Cl)c1Cl | 14.4 |
| CC(=O)Oc1cc2c(c3ccccc13)CCC2=O | 23.4 |
| OCCC1CCCCN1CC(O)COCc1ccc(Cl)cc1 (stereo not drawn) | 22.3 |
| CCOC(=O)C1=C(C)NC2=C(C(=O)CCC2)C1c1cn(Cc2ccc(Cl)cc2Cl)nc1-c1ccccc1 (stereo not drawn) | 72.6 |
| CC(Nc1nc(-c2ccc(F)cc2)cs1)c1nc2cc(C(F)(F)F)ccc2n1CCOCCO (stereo not drawn) | 43.3 |
| NC(=O)C(c1ccc(Cl)cc1Cl)c1ncc(C(F)(F)F)cc1Cl (stereo not drawn) | 88.6 |
| CCc1ccc(C2CC(=O)N(c3cccc(F)c3)C3=C2C(=O)OC3)cc1 (stereo not drawn) | 33.7 |
| NC(=O)c1c(NC(=O)C(=O)N2CCOCC2)sc2c1CCCC2 | 16.2 |
| C=C(C)COc1ccc(-c2[nH]ncc2-c2ccccc2)c(O)c1 | 16.9 |
| O=C(Nc1cc(C(F)(F)F)ccc1N1CCCC1)C1CC(=O)N(Cc2ccccc2)C1 (stereo not drawn) | 2.78 |
| O=C(NCc1ccccc1)c1cccc(S(=O)(=O)N2CCCCC2)c1 | 61.2 |
| CN1CCC(=NNC(=O)c2ccco2)CC1 | 17.4 |
| Cc1ccc(S(=O)(=O)NCC(=O)N(c2ccccc2)C(C(=O)NCc2ccccc2)c2ccco2)cc1 (stereo not drawn) | -4.65 |
| Cn1c(=O)c2[nH]c(COc3ccccc3)nc2n(C)c1=O | 16.6 |

| Structure (SMILES) | inhibition [%] |
| --- | --- |
| CCOc1ccccc1C1CC(=O)NC2=C1C(=O)CC(C)(C)C2 (stereo not drawn) | 32 |
| C/C(=N\N=c1/sc2ccccc2n1C)c1ccccn1 | 23.1 |
| O=C(O)c1cc(NCc2ccc(F)cc2)ccc1N1CCOCC1 | 46.8 |
| O=C(Cn1cccc1C(=O)c1ccccc1)NCCC1=CCCCC1 | 94.3 |
| COc1ccc(CCNC(=O)c2ccc(Cl)c(S(=O)(=O)N(C)c3ccccc3)c2)cc1 | -7.22 |
| Cc1nn(-c2ccccc2)c(C)c1C(=O)OCC(=O)Nc1ccccc1 | 20.2 |
| CC(=O)c1cccc(S(=O)(=O)N2CCC(C(=O)O)(c3ccccc3)CC2)c1 | 49.1 |
| O=C(NC1CC1)c1ccc(COc2ccc(F)cc2)o1 | 23.1 |
| O=C(Cc1ccc(F)cc1)N1CCN=C1SCc1ccc([N+](=O)[O-])cc1 | 18.7 |
| C=C1CCN([C@@H](CC(C)C)C(=O)NCc2ccccc2)S(=O)(=O)c2ccccc21 | 12.9 |
| CCC1=C(OC(=O)N(CC)CC)N2C(=O)OC(=NCC3CC3)[C@]2(Cc2ccccc2)[C@H]2C1=CC[C@H]1C(=O)N(C)C(=O)[C@H]12 | -6.33 |
| CCCCOc1ccc(C(=O)N/C(=C/C=C/c2ccccc2)C(=O)NCCCO)cc1 | 10.5 |
| O=C(O)CCSc1nnc(COc2cccc3cccnc23)n1-c1ccccc1 | 52.3 |
| CC(C)Oc1ccc(F)cc1-c1cc(C(=O)NCc2ccc(F)cc2)[nH]n1 | 16 |
| O=C(COc1ccc(S(=O)(=O)N2CCCC2)cc1)Nc1ccc2c(c1)OCCO2 | 34 |
| Cc1cc(NC(=O)COC(=O)c2ccc(C)c(C)c2)no1 | 5.88 |
| CC1CCC(NC(=O)CSc2nncn2C)CC1 (stereo not drawn) | 19.2 |
| O=C(c1ccco1)N1CCN(C(=O)c2ccccc2OC(=O)C23CC4CC(CC(C4)C2)C3)CC1 | 74.6 |
| NCCCC[C@H]1CN=C(N)N1CCC12CC3CC(CC(C3)C1)C2 | 70.7 |
